# Reference: PMC4552634, “A New Set of Chemical Starting Points with Plasmodium falciparum Transmission-Blocking Potential for Antimalarial Drug Discovery” (PLoS ONE, 2015)
# Among all 13,000 compounds or so, about 3,200 (25%) showed an effect of 50% or more. The list shows a part of the results.
# System: P. falciparum stage V gametocytes
# Design: BacTiter-Glo ATP luminescence viability of purified stage V gametocytes in 384-well plates, per cent inhibition versus DMSO
# Conditions: 48 h, 5 µM; inhibitor
row,Compound,% Inhibition
1,CC(C)CNCc1cccc(-c2ccc(CN(CCCN3CCN(C)CC3)C(=O)CCC3CCCC3)cc2)c1 [TCMDC-140558],107.6%
2,CC[C@H]1CN2CC[C@H]1C[C@H]2[C@H](O)c1cc(-c2ccccc2C(F)(F)F)nc2ccc(OC)cc12 [TCMDC-141198],-3.019%
3,CN(C)CC1CCCN1Cc1ccccc1-c1cnn(C)c(=O)c1Oc1ccccc1F (centres unmarked) [TCMDC-135099],9.933%
4,Fc1ccc2nc(-c3ccc(-c4cccc(CN5CCN(c6ccncc6)CC5)c4)cc3)[nH]c2c1 [TCMDC-133822],-6.554%
5,CN(C)CCOc1cc(NC(=O)Nc2ccc(Oc3ccccc3)cc2)ccc1I [TCMDC-139113],-27.54%
6,CN1CCN(c2ccnc3ccc(NC(=O)Nc4ccc(-c5ccncc5)c(C#N)c4)cc23)CC1 [TCMDC-139268],80.15%
7,CCCNC[C@@H](O)[C@H](Cc1ccccc1)NC(=O)c1cc(NCC)cc(N2CCCCS2(=O)=O)c1 [TCMDC-135269],19.71%
8,CN(CCCNCc1ccc2ccccc2c1)CCCNCc1ccc2ccccc2c1 [TCMDC-137908],106.3%
9,N=C1NC(=N)N(OCCCCCCON2C(=N)NC(=N)NC2C=Cc2ccccc2)C(C=Cc2ccccc2)N1 (stereo not drawn) [TCMDC-131602],-13.97%
10,COc1ccc(Nc2ncc3c(-c4cccc(NC(=O)Cc5ccc(F)cc5)c4)c[nH]c3n2)cc1OC [TCMDC-135252],-55.08%
11,Cn1cc(C2CCN(CCCCNC(=O)c3sc(-c4ccc(C(F)(F)F)cc4)nc3CO)CC2)c2ccccc21 [TCMDC-138778],-59.88%
12,O=C(/C=C/c1ccc(Cl)c(Cl)c1)N1CCC(CN2CCC(Cc3nc4ccccc4[nH]3)CC2)CC1 [TCMDC-140119],26.7%
13,O=C(Nc1cccc(C(F)(F)F)c1)Nc1nc2ccc([N+](=O)[O-])cc2s1 [TCMDC-123631],27.05%
14,Cl.OCCNc1nc(Nc2cccc(O)c2)nc2ccccc12 [TCMDC-123747],-37.65%
15,O=C1CCCN1CCCNCc1cccc(-c2ccc(-c3nc4ccc(C(F)(F)F)cc4[nH]3)cc2)c1 [TCMDC-132761],-39.05%
16,CC[C@H]1CN2CC[C@@H]1C[C@H]2[C@H](O)c1ccnc2ccc(OC)cc12 [TCMDC-142003],82.89%
17,O=C(/C=C/c1ccc(Cl)c(Cl)c1)NC1CCC(CN2CCC(Cc3c[nH]c4ccccc34)CC2)CC1 (centres unmarked) [TCMDC-140141],5.841%
18,Cc1ccc(C(=O)Nc2ccc(Cl)c(N3CCN(CCc4ccccc4)CC3)c2)cc1 [TCMDC-133536],-30.75%
19,COc1ccc2nccc([C@@H](O)CN3CCC(NS(=O)(=O)c4cc5c(cc4Cl)SCC(=O)N5)CC3)c2c1 [TCMDC-141159],4.839%
20,COc1cccc(Nc2nc(Nc3cccc(C#N)c3)cc(C(F)(F)F)n2)c1 [TCMDC-133462],-24.01%
21,N#Cc1ccc(CN2CCCN(Cc3cccc(NC(=O)c4ccc(Cl)c(Cl)c4)c3)CC2)cc1 [TCMDC-141823],-56.24%
22,COc1ccc2[nH]cc(C3CCN(Cc4ccc(NC(=O)c5ccc(-c6ccccc6)cc5)cc4)CC3)c2c1 [TCMDC-139069],7.748%

row,Compound,% Inhibition
1,O=C(Nc1ccccc1O)C1CCN(c2ncnc3cc(-c4ccc(F)cc4)sc23)CC1 [TCMDC-124822],-65.25%
2,Cc1ccnc(Nc2nc(-c3ccccn3)cs2)c1 [TCMDC-125769],115.7%
3,CN(c1ccc(NC(=O)Nc2cc(C(F)(F)F)ccc2F)cc1)c1ccnc(NCCN2CCCC2)n1 [TCMDC-141635],83.6%
4,COc1cc(F)c2ncc(Cl)c(C(O)CN3CCC(NC(=O)c4ccc5c(c4)NC(=O)CS5)CC3)c2c1 (stereo not drawn) [TCMDC-135908],-70.28%
5,COC(=O)c1cccc(CNCc2ccc(-c3cccc(-c4nc5cc(C(F)(F)F)ccc5[nH]4)c3)cc2)c1.O=C(O)C(F)(F)F [TCMDC-132947],-37.36%
6,CC(C)(C)c1ccc(CNC(=O)c2ccc(CNC3CCC(N)CC3)s2)cc1 (centres unmarked) [TCMDC-140777],101.7%
7,COc1ccc2nccc([C@@H](O)CN3CCC(NC(=O)C(c4cc5ccccc5o4)N4CCC(Cc5ccccc5)CC4)CC3)c2c1 (some centres unmarked) [TCMDC-140997],26.99%
8,CCc1ccc(CN(CCCOc2cccc(CC(=O)NCc3cnc[nH]3)c2)Cc2ccc(-n3ccnc3)cc2)cc1 [TCMDC-134288],15.75%
9,CC(C)NCc1ccc(-c2cccc(-c3nc4ccccc4[nH]3)c2)cc1 [TCMDC-132550],-10.92%
10,CCCSc1nc2c(c(=O)n1CCc1ccccc1)C1(CCCC1)Cc1ccccc1-2 [TCMDC-123890],-17.67%
11,O=C(Nc1cccc(CN2CCCN(Cc3ncc[nH]3)CC2)c1)c1ccc2ccccc2c1 [TCMDC-141856],45.36%
12,Cc1ccc(CN2CCN(c3cc4c(cc3Cl)CCN4C(=O)Cc3ccc(Cl)c(NC(=O)Nc4cccc(C#N)c4)c3)CC2)cc1 [TCMDC-139471],12.97%
13,O=C(NC1CCN(Cc2cccc(C(F)(F)F)c2)CC1)c1ccc(-c2cccc(Cl)c2)s1 [TCMDC-134364],25.17%
14,O=C(c1ccc(-c2cccc(-c3nc4cc(F)ccc4[nH]3)c2)cc1)N1CCCCC1CN1CCC(O)C1 (stereo not drawn) [TCMDC-132344],80.27%
15,CCOc1cc(Br)c(C(C)NC(=O)c2ccccc2)cc1OCC (centres unmarked) [TCMDC-123743],65.54%
16,COCCN1CCN(Cc2ccc(-c3ccc(-c4nc5c(C)cccc5[nH]4)s3)cc2)CC1 [TCMDC-133021],2.979%
17,CN1CCC(NCc2ccc(-c3cccc(S(=O)(=O)NCCc4ccccn4)c3)cc2)CC1 [TCMDC-132239],62.99%
18,COc1cc2nc(N3CCC(CNC(=O)c4cc5ccccc5s4)CC3)nc(N)c2cc1OC [TCMDC-138189],0.3187%
19,Fc1ccc(-c2cncc(-c3ccc(F)cc3)n2)cc1 [TCMDC-137988],-9.929%
20,CC(C)Cn1c(N)cc(=O)n(C)c1=O [TCMDC-123470],3.426%
21,CN(C)c1ccc(CN2CCCC(CNC(=O)c3ccc(-c4cccc(C(F)(F)F)c4)s3)C2)cc1 (stereo not drawn) [TCMDC-134324],98.4%
22,O=C(Cn1c(=O)cnc2ccccc21)Nc1cccc(C(=O)Nc2cccc(C(F)(F)F)c2)c1 [TCMDC-125468],18.7%

row,Compound,% Inhibition
1,Cc1cc(-c2ccc(Cl)cc2)c2c(N)c(C(=O)Nc3ccc(F)cc3)sc2n1 [TCMDC-124117],40.98%
2,Cn1nc(C(F)(F)F)cc1-c1ccc(C(=O)NC2CCC(CN3CCC(c4c[nH]c5ccccc45)CC3)CC2)s1 (centres unmarked) [TCMDC-140355],118.2%
3,CCOc1ncccc1CN1CCC(N2CCc3cc(NC(=O)c4ccco4)ccc32)C1 (stereo not drawn) [TCMDC-135074],-21.9%
4,N=C1NC(=O)C(=Cc2cn(-c3ccccc3)nc2-c2cccc(S(=O)(=O)N3CCCC3)c2)S1 [TCMDC-123756],0.418%
5,c1ccc(OCCCCN2CCCCC2)cc1 [TCMDC-124256],16.85%
6,CCCCc1ccc(-c2ccc3[nH]c(C)c(Br)c(=O)c3c2)cc1 [TCMDC-135463],34.89%
7,COc1ccc(Nc2nc(N)c3cc(OC)c(OC)cc3n2)cc1OC.Cl [TCMDC-131881],-0.9625%
8,Cc1onc(-c2ccc(Cl)cc2)c1-c1ccnn1S(=O)(=O)c1ccc(Cl)cc1 [TCMDC-123770],63.51%
9,CN1CCN(c2ccnc3ccc(NC(=O)c4ccc(Cl)c(Cl)c4)cc23)CC1 [TCMDC-139350],4.304%
10,COc1cc(OC)cc(-c2nn(-c3ccc([N+](=O)[O-])cc3Cl)c(=S)n2Cc2ccco2)c1 [TCMDC-135128],93.16%
11,COc1ccccc1C(=O)Nc1ccc(Nc2nc(C)cc(N3CCOCC3)n2)cc1 [TCMDC-124706],21.35%
12,OCC1CCN(Cc2ccc(-c3ccc(-c4nc5ccc(C(F)(F)F)cc5[nH]4)cc3)cc2)CC1 [TCMDC-133124],-13.18%
13,Cc1cc(N[C@@H](CC(C)C)C(=O)NCCOc2ccccc2)nc(Nc2ccccc2)n1 [TCMDC-134741],-17.47%
14,COc1cc2c(cc1OC)CN(CCc1ccc(NC(=O)c3cc4cc(OC(F)(F)F)ccc4[nH]3)cc1)CC2 [TCMDC-138250],36.42%
15,CC(C)(C)C1CCC(C(=O)c2ccc3ccccc3c2O)CC1 (centres unmarked) [TCMDC-137495],11.22%
16,CN(C)CCOc1cc(NC(=O)Nc2ccc(-c3ccccc3)cc2)ccc1I [TCMDC-139150],-45.78%
17,COc1ccc(Nc2ncc(C#N)c(Nc3ccccc3C(N)=O)n2)cc1N1CCN(C)CC1 [TCMDC-134117],-97.62%
18,CCc1ccc(Cc2cnc3nc(N)nc(N)c3c2C)cc1CC [TCMDC-138054],77.27%
19,O=C(Cc1ccc(NC(=O)c2ccc(O)c(-c3cccc([N+](=O)[O-])c3)c2)cc1)NCCN1CCCCC1 [TCMDC-140797],2.849%
20,O=C(NCCN1CCCC1)c1cccc(-c2ccc(-c3nc4ccc(F)cc4[nH]3)cc2)c1 [TCMDC-132325],-16.55%
21,O=C(C=Cc1ccc(Cl)c(Cl)c1)NCCCCCN1CCC(c2[nH]nc3ccccc23)CC1 [TCMDC-139402],-6.391%
